An excerpt weighted towards active compounds, which were near 5.1% of everything screened.
CRFBP-R2 agonist: agonists of human CRF-binding protein/CRF-R2 receptor complex. 350,000 compounds, 0.46% hits. HEK293 CRF-R2/CRF-BP, calcium dye fluorescence (FLIPR); percent of saturating CRF peptide response. activation, % at 13.2 µM. AID 588473;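 active = activation of at least 50%, plus an integration ratio under a set limit after plate pattern correction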;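 also: plate controls were neutral control wells without compound for no effect and CRF at EC100 for full effect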
TMEM16A act: mouse TMEM16A channel activation, primary screen | B-score at 10 µM | AID 623877 | HEK293 TMEM16A/YFP-H148Q/I152L, iodide quench fluorescence; active compounds read low | Q8BHY3 | 340,000 compounds, 0.3% hits;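 active = fluorescence-ratio B-score plate-corrected deviation score at least 3 library SD below zero, with starting fluorescence score within 5 deviations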;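 also: channel opened by trigger with iodide after compound preincubation; score built on the fluorescence ratio of max minus min over baseline; more negative score means more quench and so TMEM16A activation or potentiation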
Target sequence (Q8BHY3 whole entry, looked up): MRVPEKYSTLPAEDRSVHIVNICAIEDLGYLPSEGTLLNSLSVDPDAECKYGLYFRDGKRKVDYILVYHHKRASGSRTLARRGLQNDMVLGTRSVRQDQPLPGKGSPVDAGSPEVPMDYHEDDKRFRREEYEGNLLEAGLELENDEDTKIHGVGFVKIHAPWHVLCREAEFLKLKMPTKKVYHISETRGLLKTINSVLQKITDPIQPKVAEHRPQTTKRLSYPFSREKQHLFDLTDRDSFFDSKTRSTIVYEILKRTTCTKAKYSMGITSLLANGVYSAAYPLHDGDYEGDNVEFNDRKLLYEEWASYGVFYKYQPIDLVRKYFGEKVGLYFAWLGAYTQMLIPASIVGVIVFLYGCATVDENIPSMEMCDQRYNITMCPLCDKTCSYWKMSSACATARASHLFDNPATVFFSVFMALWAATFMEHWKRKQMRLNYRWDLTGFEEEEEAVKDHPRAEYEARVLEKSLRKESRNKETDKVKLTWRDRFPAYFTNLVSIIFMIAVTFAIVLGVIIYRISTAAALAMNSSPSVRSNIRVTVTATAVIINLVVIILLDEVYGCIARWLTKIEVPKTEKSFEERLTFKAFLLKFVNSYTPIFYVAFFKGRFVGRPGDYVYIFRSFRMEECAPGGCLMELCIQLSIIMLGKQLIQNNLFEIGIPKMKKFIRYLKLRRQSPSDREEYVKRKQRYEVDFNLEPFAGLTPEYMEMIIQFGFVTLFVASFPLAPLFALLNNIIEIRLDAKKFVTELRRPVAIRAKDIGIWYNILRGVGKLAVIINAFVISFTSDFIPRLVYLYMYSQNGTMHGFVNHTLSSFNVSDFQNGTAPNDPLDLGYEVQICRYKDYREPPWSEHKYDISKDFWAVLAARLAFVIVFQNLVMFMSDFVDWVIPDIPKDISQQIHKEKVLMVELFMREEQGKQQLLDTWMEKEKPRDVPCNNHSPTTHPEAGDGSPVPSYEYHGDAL
GRIN3A LBD mod: NR3A (human) ligand-binding domain modulation; NR3A LBD differential scanning fluorimetry, Tm shift; 0% = protein alone, 100% = glycine-bound protein; Tm shift relative to glycine control, % at 25 µM; 340,000 compounds, 2.5% hits;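 active = melting temperature shift of at least 10% of the positive control shift, at one fixed dose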
TMEM16A inh: inhibitors of mouse TMEM16A calcium-activated chloride channel; Q8BHY3; HEK293 TMEM16A/YFP iodide influx fluorescence, ionomycin; normalized B-score (activity score, 25-100; higher = stronger inhibition) at 10 µM; 310,000 compounds, 1.2% hits;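 active = ratio plate-corrected score three or more library SD toward inhibition, starting fluorescence score within five deviations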;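 also: score derived from kinetic fluorescence span divided by baseline fluorescence per well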
MPTP inh: inhibitors of mitochondrial permeability transition pore; isolated mouse mitochondria, Ca2+ swelling absorbance, 30 min; inhibition, % at 10 µM; 360,000 compounds, 1.4% hits; AID 602449;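 active = inhibition of 50% or more, scaled per plate between neutral and stimulator controls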;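 also: 0% = DMSO wells given calcium and 100% = 1 mM EGTA wells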
CRFBP-R2 block: blocks CRF-induced signaling of the CRF-BP/CRF-R2 complex; 350,000 compounds, 0.59% hits; inhibition, % at 11.8 µM; HEK293 CRF-R2/CRF-BP, CRF-induced calcium fluorescence;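 active = inhibition of the ligand-induced calcium signal above about 50% at the single tested concentration, limit read from the data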
* = called active by the depositor.

CC(=O)c1ccc(-c2ccc(C(=O)Nc3nc(-c4ccccn4)cs3)o2)cc1 was read as CRFBP-R2 agonist 2, TMEM16A act inactive, GRIN3A LBD mod 11*, MPTP inh -2 and CRFBP-R2 block 8.
Cc1ccc(NC(=O)N/C=C/c2ccc(Cl)cc2)cc1 was read as CRFBP-R2 agonist -2, TMEM16A act inactive, GRIN3A LBD mod 16*, TMEM16A inh inactive, MPTP inh 0 and CRFBP-R2 block -3.
For COc1cc(C(=O)NCc2ccccc2)ccc1OC(F)F the results were CRFBP-R2 agonist -8, TMEM16A act inactive, GRIN3A LBD mod 5, TMEM16A inh inactive, MPTP inh 1 and CRFBP-R2 block 14.
Screening O=C(OCc1nnc(-c2ccc(Cl)cc2)o1)c1ccncc1 returned CRFBP-R2 agonist -3, TMEM16A act inactive, GRIN3A LBD mod -3, TMEM16A inh inactive, MPTP inh 1 and CRFBP-R2 block 17.
Cc1cc(C)c2c(c1)CC(C)(C)CC2=O was read as CRFBP-R2 agonist -1, TMEM16A act inactive, GRIN3A LBD mod 0, MPTP inh 1 and CRFBP-R2 block -2.
Screening COc1ccc(/C=N/N=C2/CC(C)(C)Cc3n[nH]c(=O)cc32)cc1 returned CRFBP-R2 agonist 19, TMEM16A act -9.1*, GRIN3A LBD mod 0, TMEM16A inh inactive, MPTP inh 0 and CRFBP-R2 block 12.
For Cc1cc(C(C)(C)C)c(O)c(C(C)(C)C)c1 the results were CRFBP-R2 agonist 0, TMEM16A act inactive, GRIN3A LBD mod 5, TMEM16A inh inactive, MPTP inh 24 and CRFBP-R2 block -6.
For Cc1ccc(S(=O)(=O)N2CCN(C(=O)CCOc3cc(C)ccc3C)CC2)cc1 the results were CRFBP-R2 agonist 0, TMEM16A act -44*, GRIN3A LBD mod 2, MPTP inh -2 and CRFBP-R2 block 4.
`O=C(CCNS(=O)(=O)c1ccccc1C(F)(F)F)N1CCN(S(=O)(=O)c2cccc(F)c2)CC1` gave CRFBP-R2 agonist -1, TMEM16A act inactive, GRIN3A LBD mod 1, TMEM16A inh inactive, MPTP inh 0 and CRFBP-R2 block -2.
For CN(Cc1cccs1)C(=O)CCCc1c[nH]c2ccccc12 the results were CRFBP-R2 agonist 39, TMEM16A act -6.3*, GRIN3A LBD mod -1, TMEM16A inh inactive, MPTP inh 0 and CRFBP-R2 block -56.
`COC(=O)Nc1nnc(Cc2ccc(Cl)cc2)s1` gave CRFBP-R2 agonist 0, TMEM16A act inactive, GRIN3A LBD mod 1, TMEM16A inh inactive, MPTP inh 0 and CRFBP-R2 block -9.
`CCOC(=O)c1ccc(NC(=O)C2(c3ccc(OC)cc3)CCCC2)cc1` gave CRFBP-R2 agonist 2, TMEM16A act inactive, GRIN3A LBD mod -5, TMEM16A inh inactive, MPTP inh 2 and CRFBP-R2 block -13.
For CC(=O)Nc1ccc(NC(=O)c2ccccc2Nc2ccccc2)cc1 the results were CRFBP-R2 agonist 0, TMEM16A act inactive, GRIN3A LBD mod 4, TMEM16A inh inactive, MPTP inh 2 and CRFBP-R2 block 4.
`COC(=O)C12OCC34C(CC5C(C)=C(O)C(=O)CC5(C)C3C(O)C1O)OC(=O)C(OC(=O)C=C(C)C)C24` (stereo not drawn) gave CRFBP-R2 agonist 1, TMEM16A act inactive, GRIN3A LBD mod 14*, MPTP inh -3 and CRFBP-R2 block 5.
For CCCCCCCCNC(=O)/C(C#N)=C/c1ccccc1[N+](=O)[O-] the results were CRFBP-R2 agonist 62*, TMEM16A act inactive, GRIN3A LBD mod -15, TMEM16A inh inactive, MPTP inh 2 and CRFBP-R2 block -97.
`COc1cc(N2CCCC2)c(OC)cc1/C=C1/NC(=S)NC1=O` gave CRFBP-R2 agonist 178*, TMEM16A act inactive, GRIN3A LBD mod -5, TMEM16A inh inactive, MPTP inh 2 and CRFBP-R2 block -168.
Screening CC(OC(=O)c1snc(C(=O)NC2CCCCC2)c1N)C(=O)NC(C)(C)C (stereo not drawn) returned CRFBP-R2 agonist 2, TMEM16A act inactive, GRIN3A LBD mod -1, TMEM16A inh inactive, MPTP inh 35 and CRFBP-R2 block -6.
`Cc1ccc(C2=NN(C(=O)c3cccs3)C(c3ccccc3O)C2)cc1` (stereo not drawn) gave CRFBP-R2 agonist -2, TMEM16A act inactive, GRIN3A LBD mod 5, TMEM16A inh inactive, MPTP inh 5 and CRFBP-R2 block 75*.
`CCOC(=O)N1CCN(C(=O)CSc2nnc(-c3cccc(OC)c3)o2)CC1` gave CRFBP-R2 agonist 3, TMEM16A act inactive, GRIN3A LBD mod -2, TMEM16A inh inactive, MPTP inh -2 and CRFBP-R2 block -3.
Cc1cc(C(=O)COC(=O)c2ccc(NC(=O)CC#N)cc2)c(C)n1-c1ccc(OC(F)F)cc1 was read as CRFBP-R2 agonist 9, TMEM16A act inactive, GRIN3A LBD mod 17*, MPTP inh 1 and CRFBP-R2 block 11.
For CCCCC1=C(C(=O)OCC)C(C(=O)OCC)Oc2ccccc21 (stereo not drawn) the results were CRFBP-R2 agonist 0, TMEM16A act inactive, GRIN3A LBD mod 18*, MPTP inh 0 and CRFBP-R2 block -3.
Screening CCCCNC(=O)C1(C)CCN1C(=O)c1ccc2ccccc2n1 (stereo not drawn) returned MPTP inh 0.
Screening Cn1c(=O)nc2n(Cc3ccccc3)c3ccccc3cc-2c1=O returned CRFBP-R2 agonist 4, TMEM16A act inactive, GRIN3A LBD mod -4, TMEM16A inh 100*, MPTP inh -1 and CRFBP-R2 block 8.
For Cc1ccc(NC(=O)c2cc(-c3cc(Cl)ccc3O)n[nH]2)cc1C the results were CRFBP-R2 agonist -1, TMEM16A act inactive, GRIN3A LBD mod 29*, TMEM16A inh inactive, MPTP inh 5 and CRFBP-R2 block 0.
Screening Cc1ccc(NS(=O)(=O)c2ccc(C(=O)N3CCCC(C(F)(F)F)C3)cc2)cc1 (stereo not drawn) returned CRFBP-R2 agonist 71*, TMEM16A act inactive, GRIN3A LBD mod 3, TMEM16A inh inactive, MPTP inh -1 and CRFBP-R2 block -28.
Screening CCOc1ccc(CCN2C(=S)N([C@@H](CC(C)C)CN3CCCC3CN3C(=S)NC[C@@H]3CC(C)C)C[C@@H]2Cc2ccc(O)cc2)cc1 (stereo partly drawn) returned CRFBP-R2 agonist 1, GRIN3A LBD mod 7, MPTP inh 2 and CRFBP-R2 block 0.
`COC(=O)c1cccc(NC(=O)/C=C/c2ccc3c(c2)OCO3)c1` gave CRFBP-R2 agonist 0, TMEM16A act inactive, GRIN3A LBD mod 16*, TMEM16A inh inactive, MPTP inh 0 and CRFBP-R2 block -29.
`O=C(CNc1cccc2ccccc12)N/N=C/c1ccccn1` gave CRFBP-R2 agonist 2, TMEM16A act inactive, GRIN3A LBD mod -1, TMEM16A inh inactive, MPTP inh 2 and CRFBP-R2 block 9.
